One sequence from paper PMC7862700, “An all-to-all approach to the identification of sequence-specific readers for epigenetic DNA modifications on cytosine” can be followed below.

Common to all, as to assay: DAPPL (digital affinity profiling via proximity ligation, sequencing); 10 mM Tris-HCl pH 7.5, 50 mM NaCl, 1 mM DTT, 4% glycerol, room temperature, 30 min; GST-TFs on glutathione beads, 16-mer random dsDNA library, 0.1% formaldehyde crosslink after washing; high values mean tight binding
The target of one experiment is T1, FLI1 (Homo sapiens, UniProt Q01543 1-452).
T1 sequence: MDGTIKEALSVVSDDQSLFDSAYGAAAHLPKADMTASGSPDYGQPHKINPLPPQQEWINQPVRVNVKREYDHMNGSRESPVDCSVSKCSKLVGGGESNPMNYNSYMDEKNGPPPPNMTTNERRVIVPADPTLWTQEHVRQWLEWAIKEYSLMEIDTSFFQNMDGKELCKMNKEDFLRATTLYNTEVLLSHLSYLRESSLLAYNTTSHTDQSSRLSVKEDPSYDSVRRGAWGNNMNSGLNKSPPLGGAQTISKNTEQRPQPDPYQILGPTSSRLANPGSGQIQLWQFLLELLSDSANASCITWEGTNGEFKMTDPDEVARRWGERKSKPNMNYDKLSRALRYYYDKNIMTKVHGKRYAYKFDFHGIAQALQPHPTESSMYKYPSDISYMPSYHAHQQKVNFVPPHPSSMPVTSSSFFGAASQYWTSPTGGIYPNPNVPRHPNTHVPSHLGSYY
Conditions: protein: recombinant; tags: N-terminal GST; dsDNA, one strand shown. The procedure, abridged:
(§1)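 Pools were built from human transcription factors expressed in yeast as GST fusions, captured on glutathione beads and DNA-barcoded, along with a tag-only sample. Incubation with 200 nmole of a 16-mer random double-stranded DNA library lasted 30 min at room temperature in Tris/NaCl/DTT/glycerol buffer, and was followed by washing, 0.1% formaldehyde crosslinking, proximity ligation, PCR amplification and Illumina NextSeq500 sequencing. Binding signal is the quotient of each hexamer's read frequency for a factor and its frequency for the tag-only sample.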

A further experiment has as its target T2, ELK1 (Homo sapiens, UniProt P19419 1-428).
T2 sequence: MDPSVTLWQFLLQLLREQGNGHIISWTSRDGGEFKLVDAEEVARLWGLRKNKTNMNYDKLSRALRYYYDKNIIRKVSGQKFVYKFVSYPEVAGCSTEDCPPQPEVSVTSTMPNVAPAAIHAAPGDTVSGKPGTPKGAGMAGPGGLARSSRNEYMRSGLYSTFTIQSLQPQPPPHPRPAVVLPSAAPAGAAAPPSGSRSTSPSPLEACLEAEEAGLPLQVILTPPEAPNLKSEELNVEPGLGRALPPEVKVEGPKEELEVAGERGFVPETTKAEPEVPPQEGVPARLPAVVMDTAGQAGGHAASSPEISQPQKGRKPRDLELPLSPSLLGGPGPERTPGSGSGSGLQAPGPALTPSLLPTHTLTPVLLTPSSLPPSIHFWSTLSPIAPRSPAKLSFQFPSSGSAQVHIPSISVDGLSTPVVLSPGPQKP
The following applies: protein: recombinant; tags: N-terminal GST; dsDNA, one strand shown. A digest of the protocol: as §1

A further experiment deals with T3, GABPA (Homo sapiens, UniProt Q06546 1-454).
T3 sequence: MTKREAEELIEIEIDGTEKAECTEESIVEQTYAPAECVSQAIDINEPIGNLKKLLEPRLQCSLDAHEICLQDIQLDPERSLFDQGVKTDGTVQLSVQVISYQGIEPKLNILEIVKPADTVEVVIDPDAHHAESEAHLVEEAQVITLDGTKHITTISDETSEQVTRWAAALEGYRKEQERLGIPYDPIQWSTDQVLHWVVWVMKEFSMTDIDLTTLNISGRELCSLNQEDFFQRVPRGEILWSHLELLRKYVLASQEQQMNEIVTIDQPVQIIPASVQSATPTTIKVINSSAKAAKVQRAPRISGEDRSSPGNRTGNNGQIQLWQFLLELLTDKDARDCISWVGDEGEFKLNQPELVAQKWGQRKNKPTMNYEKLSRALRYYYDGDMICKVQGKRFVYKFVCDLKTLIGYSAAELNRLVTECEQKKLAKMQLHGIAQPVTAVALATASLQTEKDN
The following applies: protein: recombinant; tags: N-terminal GST; dsDNA, one strand shown. A digest of the protocol: as §1

The target of the next experiment is T4, ERG (Homo sapiens, UniProt P11308 1-479).
T4 sequence: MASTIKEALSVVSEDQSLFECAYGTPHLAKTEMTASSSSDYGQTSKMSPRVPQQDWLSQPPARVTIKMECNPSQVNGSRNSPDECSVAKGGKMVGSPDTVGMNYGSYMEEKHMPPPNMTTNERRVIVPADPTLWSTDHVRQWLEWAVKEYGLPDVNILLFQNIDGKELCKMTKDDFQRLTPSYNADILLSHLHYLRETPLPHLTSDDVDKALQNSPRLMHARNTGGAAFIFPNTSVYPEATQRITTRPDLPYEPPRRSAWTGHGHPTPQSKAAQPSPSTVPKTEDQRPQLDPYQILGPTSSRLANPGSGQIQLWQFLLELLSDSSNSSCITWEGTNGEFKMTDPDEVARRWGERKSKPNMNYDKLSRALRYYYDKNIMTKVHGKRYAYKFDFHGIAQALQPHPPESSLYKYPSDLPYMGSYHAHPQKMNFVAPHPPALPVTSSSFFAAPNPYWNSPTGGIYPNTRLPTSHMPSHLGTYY
The following applies: protein: recombinant; tags: N-terminal GST; dsDNA, one strand shown. The procedure, abridged:
as §1

A further experiment concerns the target ELF1 (Homo sapiens, UniProt P32519 1-619). The following applies: protein: recombinant; tags: N-terminal GST; dsDNA, one strand shown. A digest of the protocol:
as §1

The next experiment has as its target T5, EHF (Homo sapiens, UniProt Q9NZC4 1-300).
T5 sequence: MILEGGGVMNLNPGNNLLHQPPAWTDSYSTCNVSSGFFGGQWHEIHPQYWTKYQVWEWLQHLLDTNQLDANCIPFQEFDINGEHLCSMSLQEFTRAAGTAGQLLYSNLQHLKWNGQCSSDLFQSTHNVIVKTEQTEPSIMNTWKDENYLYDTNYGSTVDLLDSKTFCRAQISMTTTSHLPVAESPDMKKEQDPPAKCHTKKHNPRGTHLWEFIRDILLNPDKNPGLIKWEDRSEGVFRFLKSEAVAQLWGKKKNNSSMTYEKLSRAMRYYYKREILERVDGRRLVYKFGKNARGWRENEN
The following applies: protein: recombinant; tags: N-terminal GST; dsDNA, one strand shown. The procedure, abridged:
as §1

The next experiment addresses SPI1 (Homo sapiens, UniProt P17947 1-270). The following applies: protein: recombinant; tags: N-terminal GST; dsDNA, one strand shown. A digest of the protocol: as §1
In the next experiment the target is SPIB (Homo sapiens, UniProt Q01892 1-262). Conditions: protein: recombinant; tags: N-terminal GST; dsDNA, one strand shown. The procedure, abridged:
as §1

Another experiment has as its target T6, ELK3 (Homo sapiens, UniProt P41970 1-407).
T6 sequence: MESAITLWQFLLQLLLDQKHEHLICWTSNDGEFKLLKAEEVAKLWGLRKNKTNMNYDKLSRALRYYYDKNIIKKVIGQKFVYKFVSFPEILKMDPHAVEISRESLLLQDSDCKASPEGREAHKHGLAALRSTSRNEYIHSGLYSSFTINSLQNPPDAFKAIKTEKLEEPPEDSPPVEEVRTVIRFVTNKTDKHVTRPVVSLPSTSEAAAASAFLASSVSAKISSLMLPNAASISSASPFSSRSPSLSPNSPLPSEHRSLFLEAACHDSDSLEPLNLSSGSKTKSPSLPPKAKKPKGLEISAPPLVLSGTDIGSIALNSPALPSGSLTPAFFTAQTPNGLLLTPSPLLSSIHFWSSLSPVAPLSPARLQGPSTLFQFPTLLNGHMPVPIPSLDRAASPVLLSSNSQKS
The following applies: protein: recombinant; tags: N-terminal GST; dsDNA, one strand shown. The procedure, abridged:
as §1

The target in another experiment is T7, FEV (Homo sapiens, UniProt Q99581 1-238).
T7 sequence: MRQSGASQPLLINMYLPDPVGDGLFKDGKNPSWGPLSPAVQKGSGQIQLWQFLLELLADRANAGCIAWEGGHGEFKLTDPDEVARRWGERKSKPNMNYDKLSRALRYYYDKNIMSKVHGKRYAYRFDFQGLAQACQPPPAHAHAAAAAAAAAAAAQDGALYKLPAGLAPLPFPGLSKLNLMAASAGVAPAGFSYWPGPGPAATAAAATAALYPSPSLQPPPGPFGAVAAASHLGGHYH
Conditions: protein: recombinant; tags: N-terminal GST; dsDNA, one strand shown. A digest of the protocol: as §1

A further experiment addresses ETV5 (Homo sapiens, UniProt P41161 1-510). The following applies: protein: recombinant; tags: N-terminal GST; dsDNA, one strand shown. The procedure, abridged:
as §1

The next experiment concerns the target HSF1 (Homo sapiens, UniProt Q00613 1-529). Conditions: protein: recombinant; tags: N-terminal GST; chain copies: 3; dsDNA, one strand shown. The procedure, abridged:
as §1

The target of another experiment is T8, SPIC (Homo sapiens, UniProt Q8N5J4 1-248).
T8 sequence: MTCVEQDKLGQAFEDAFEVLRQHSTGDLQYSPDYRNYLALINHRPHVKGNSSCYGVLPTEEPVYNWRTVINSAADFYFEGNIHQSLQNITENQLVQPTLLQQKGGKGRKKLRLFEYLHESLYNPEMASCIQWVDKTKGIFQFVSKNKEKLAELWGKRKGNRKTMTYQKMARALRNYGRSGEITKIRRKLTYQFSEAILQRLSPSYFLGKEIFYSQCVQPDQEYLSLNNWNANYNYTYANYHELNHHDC
The following applies: protein: recombinant; tags: N-terminal GST; dsDNA, one strand shown. The procedure, abridged:
as §1

The target in the next experiment is ELF4 (Homo sapiens, UniProt Q99607 1-663). Conditions: protein: recombinant; tags: N-terminal GST; dsDNA, one strand shown. The procedure, abridged:
as §1

The target of another experiment is T9, ELK4 (Homo sapiens, UniProt P28324-2 1-405).
T9 sequence: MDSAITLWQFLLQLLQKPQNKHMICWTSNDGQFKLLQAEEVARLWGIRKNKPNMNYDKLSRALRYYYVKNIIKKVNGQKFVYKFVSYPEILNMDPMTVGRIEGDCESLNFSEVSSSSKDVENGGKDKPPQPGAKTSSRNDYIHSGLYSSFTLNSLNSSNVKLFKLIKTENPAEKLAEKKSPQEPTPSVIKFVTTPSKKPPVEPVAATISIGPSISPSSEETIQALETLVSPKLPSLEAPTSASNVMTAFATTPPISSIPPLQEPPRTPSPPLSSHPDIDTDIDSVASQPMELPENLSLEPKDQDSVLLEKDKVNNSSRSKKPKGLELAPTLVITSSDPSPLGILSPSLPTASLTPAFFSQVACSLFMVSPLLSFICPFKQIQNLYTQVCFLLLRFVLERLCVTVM
The following applies: protein: recombinant; tags: N-terminal GST; dsDNA, one strand shown. A digest of the protocol:
as §1

The target in a further experiment is T10, ETV2 (Homo sapiens, UniProt O00321 1-342).
T10 sequence: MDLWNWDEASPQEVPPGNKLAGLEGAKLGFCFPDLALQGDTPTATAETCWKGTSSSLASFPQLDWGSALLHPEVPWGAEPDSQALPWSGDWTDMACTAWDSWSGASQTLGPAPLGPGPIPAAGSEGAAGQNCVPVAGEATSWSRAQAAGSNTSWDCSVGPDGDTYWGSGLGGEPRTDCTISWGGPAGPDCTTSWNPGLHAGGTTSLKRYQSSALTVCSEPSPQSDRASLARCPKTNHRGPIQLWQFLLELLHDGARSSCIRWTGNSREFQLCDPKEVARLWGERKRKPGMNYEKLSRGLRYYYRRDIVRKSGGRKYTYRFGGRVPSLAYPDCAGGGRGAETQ
Conditions: protein: recombinant; tags: N-terminal GST; dsDNA, one strand shown. A digest of the protocol: as §1

A further experiment deals with T11, ELF3 (Homo sapiens, UniProt P78545 1-371).
T11 sequence: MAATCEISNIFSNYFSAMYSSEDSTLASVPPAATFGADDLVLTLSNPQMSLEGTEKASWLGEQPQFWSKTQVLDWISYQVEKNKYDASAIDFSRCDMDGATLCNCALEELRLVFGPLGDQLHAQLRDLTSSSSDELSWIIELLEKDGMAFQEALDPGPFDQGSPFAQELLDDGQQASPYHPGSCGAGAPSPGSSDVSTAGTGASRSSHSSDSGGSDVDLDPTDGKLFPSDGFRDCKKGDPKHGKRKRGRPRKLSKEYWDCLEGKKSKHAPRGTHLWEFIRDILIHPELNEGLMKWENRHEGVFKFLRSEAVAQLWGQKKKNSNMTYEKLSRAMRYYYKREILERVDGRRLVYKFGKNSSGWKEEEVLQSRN
The following applies: protein: recombinant; tags: N-terminal GST; dsDNA, one strand shown. The procedure, abridged:
as §1

The target of another experiment is CRX (Homo sapiens, UniProt O43186 1-299). The following applies: protein: recombinant; tags: N-terminal GST; dsDNA, one strand shown. The procedure, abridged:
as §1

The target in another experiment is ETV1 (Homo sapiens, UniProt P50549 1-477). The following applies: protein: recombinant; tags: N-terminal GST; dsDNA, one strand shown. The procedure, abridged: as §1
Sequence of ETV1 (P50549 whole entry): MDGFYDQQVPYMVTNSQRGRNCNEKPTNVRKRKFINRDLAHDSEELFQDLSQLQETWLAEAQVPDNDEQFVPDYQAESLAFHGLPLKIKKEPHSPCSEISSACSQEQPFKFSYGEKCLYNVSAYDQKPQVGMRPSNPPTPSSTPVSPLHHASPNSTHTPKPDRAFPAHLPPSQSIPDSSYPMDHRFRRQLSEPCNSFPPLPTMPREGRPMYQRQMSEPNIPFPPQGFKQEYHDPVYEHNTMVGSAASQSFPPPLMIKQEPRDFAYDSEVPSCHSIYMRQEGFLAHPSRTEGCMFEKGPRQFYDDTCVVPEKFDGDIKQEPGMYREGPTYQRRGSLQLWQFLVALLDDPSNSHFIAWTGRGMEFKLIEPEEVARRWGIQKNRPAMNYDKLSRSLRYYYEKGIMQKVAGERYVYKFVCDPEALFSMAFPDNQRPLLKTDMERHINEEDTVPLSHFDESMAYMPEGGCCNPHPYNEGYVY

Sequence of HSF1 (Q00613 whole entry): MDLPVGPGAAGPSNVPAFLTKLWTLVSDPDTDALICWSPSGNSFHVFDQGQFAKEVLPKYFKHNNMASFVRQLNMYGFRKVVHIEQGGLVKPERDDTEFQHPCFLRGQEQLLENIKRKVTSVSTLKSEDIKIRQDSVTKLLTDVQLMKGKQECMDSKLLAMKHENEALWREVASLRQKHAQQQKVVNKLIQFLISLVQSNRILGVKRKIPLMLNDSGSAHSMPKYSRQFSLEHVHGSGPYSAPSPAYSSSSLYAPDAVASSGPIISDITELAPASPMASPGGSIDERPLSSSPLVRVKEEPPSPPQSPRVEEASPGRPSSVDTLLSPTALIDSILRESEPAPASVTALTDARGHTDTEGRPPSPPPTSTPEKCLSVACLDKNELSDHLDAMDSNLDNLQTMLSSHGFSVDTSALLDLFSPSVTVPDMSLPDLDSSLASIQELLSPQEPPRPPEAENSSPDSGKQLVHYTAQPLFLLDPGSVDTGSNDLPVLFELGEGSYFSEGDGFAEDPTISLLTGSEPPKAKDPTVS
Sequence of ELF4 (Q99607 whole entry): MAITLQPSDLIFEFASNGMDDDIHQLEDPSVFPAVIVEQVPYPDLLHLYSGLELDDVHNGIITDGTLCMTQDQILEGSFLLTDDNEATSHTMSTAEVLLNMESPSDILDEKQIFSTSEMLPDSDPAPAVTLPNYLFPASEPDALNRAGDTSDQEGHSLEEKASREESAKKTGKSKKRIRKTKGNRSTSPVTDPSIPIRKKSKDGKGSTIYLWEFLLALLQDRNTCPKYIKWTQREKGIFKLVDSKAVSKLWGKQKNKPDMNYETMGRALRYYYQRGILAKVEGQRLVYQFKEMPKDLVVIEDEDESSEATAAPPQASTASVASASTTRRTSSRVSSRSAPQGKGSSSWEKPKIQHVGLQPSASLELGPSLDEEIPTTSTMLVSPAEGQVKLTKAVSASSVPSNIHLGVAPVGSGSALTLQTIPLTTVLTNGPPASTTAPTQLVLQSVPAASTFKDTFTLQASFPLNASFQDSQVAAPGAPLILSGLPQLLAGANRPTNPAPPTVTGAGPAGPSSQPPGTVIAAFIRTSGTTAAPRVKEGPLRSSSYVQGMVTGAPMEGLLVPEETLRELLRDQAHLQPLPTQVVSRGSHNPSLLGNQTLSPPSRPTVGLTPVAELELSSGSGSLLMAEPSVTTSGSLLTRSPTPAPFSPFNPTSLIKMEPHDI
Sequence of SPIB (Q01892 whole entry): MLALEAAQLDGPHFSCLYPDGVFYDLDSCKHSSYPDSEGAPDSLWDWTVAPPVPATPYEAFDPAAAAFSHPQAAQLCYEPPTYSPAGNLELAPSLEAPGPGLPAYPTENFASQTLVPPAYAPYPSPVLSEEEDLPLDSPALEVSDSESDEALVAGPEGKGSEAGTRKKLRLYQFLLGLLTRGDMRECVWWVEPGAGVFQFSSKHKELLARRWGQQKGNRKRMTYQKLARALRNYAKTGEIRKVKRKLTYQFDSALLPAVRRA
Sequence of ETV5 (P41161 whole entry): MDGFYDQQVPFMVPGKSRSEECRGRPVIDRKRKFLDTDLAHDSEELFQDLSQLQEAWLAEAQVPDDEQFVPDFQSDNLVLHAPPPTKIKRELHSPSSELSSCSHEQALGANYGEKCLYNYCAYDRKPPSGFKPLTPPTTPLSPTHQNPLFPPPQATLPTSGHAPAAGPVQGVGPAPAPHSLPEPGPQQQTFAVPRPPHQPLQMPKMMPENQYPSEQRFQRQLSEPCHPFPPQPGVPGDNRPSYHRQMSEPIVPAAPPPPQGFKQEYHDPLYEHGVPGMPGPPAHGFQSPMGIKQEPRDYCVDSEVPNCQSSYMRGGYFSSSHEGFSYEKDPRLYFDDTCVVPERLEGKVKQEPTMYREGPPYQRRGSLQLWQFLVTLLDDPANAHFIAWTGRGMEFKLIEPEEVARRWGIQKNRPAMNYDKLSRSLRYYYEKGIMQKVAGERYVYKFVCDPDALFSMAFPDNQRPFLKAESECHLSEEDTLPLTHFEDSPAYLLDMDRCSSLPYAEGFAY
Sequence of CRX (O43186 whole entry): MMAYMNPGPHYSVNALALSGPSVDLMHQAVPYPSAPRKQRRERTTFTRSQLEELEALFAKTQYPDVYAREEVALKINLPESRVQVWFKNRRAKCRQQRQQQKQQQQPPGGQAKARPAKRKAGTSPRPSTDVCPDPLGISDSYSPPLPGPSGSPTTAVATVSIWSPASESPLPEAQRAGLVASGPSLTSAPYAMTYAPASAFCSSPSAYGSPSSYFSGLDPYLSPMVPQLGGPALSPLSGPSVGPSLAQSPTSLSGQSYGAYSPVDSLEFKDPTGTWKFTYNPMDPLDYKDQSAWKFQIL
Sequence of ELF1 (P32519 whole entry): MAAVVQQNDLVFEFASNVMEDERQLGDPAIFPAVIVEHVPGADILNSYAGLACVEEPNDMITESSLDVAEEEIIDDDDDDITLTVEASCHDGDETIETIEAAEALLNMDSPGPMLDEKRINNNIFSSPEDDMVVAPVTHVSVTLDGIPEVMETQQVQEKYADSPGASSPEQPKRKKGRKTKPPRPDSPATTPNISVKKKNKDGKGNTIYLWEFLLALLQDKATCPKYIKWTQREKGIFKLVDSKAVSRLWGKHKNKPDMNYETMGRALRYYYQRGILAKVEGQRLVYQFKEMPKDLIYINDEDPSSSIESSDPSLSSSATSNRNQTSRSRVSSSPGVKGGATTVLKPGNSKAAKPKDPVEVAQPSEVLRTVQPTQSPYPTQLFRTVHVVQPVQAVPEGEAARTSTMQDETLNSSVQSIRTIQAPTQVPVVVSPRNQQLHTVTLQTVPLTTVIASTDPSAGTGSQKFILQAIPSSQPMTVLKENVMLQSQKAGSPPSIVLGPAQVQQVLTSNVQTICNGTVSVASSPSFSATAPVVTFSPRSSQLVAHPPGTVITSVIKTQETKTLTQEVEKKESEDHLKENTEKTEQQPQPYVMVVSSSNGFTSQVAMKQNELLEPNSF

As to CGTCTA, the binding signal is 1.15 fold enrichment (6-mer frequency, TF over GST control) with FLI1; 1.26 fold enrichment (6-mer frequency, TF over GST control) with ELK1; 1.31 fold enrichment (6-mer frequency, TF over GST control) in the experiment with GABPA; 1.37 fold enrichment (6-mer frequency, TF over GST control) with ERG; 1.31 fold enrichment (6-mer frequency, TF over GST control) with ELF1; 1.27 fold enrichment (6-mer frequency, TF over GST control) with EHF. Moreover, the binding signal was 1.25 fold enrichment (6-mer frequency, TF over GST control) in the experiment with SPI1; 1.37 fold enrichment (6-mer frequency, TF over GST control) in the experiment with SPIB; 1.25 fold enrichment (6-mer frequency, TF over GST control) with ELK3; 1.24 fold enrichment (6-mer frequency, TF over GST control) with FEV; 1.31 fold enrichment (6-mer frequency, TF over GST control) with ETV5; 1.52 fold enrichment (6-mer frequency, TF over GST control) in the experiment with HSF1. Further, the binding signal with SPIC was 1.16 fold enrichment (6-mer frequency, TF over GST control); with ELF4, 1.4 fold enrichment (6-mer frequency, TF over GST control); in the experiment with ELK4, 1.34 fold enrichment (6-mer frequency, TF over GST control); with ETV2 it was 1.29 fold enrichment (6-mer frequency, TF over GST control); with ELF3 it was 1.29 fold enrichment (6-mer frequency, TF over GST control); in the experiment with CRX, 1.28 fold enrichment (6-mer frequency, TF over GST control). The binding signal with ETV1 was 1.36 fold enrichment (6-mer frequency, TF over GST control).
